# Records with an inconclusive call do not appear. Where a call stands in place of a potency, no number is given. A number with no mark means an inactive call. Calls of active or inactive are those of the source. The call rests on the fitted dose curve; in most records, active means well fitted curve in the direction sought with a large enough effect in the repeat runs; inconclusive means weak or mixed curves; inactive means no such curve, though single readings can be large; an effect the other way counts as inactive or inconclusive.
# Experiments:
# [1] = A CellTox Green Cytotoxicity Assay to monitor cytotoxicity in HepG2 cells - 32 hour (AID 1224883); further: nearly all actives have a fitted effect of over 50% in size; further: potency means the concentration at half of the fitted maximal effect
# Outline: (§1)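 First, HepG2 cells (600/well) mixed with reagent were plated; second, after 5 h at 37 C they received compounds via pintool; third, fluorescence was measured at 0 h through 40 h at 8 h intervals.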
# [2] = A CellTox Green Cytotoxicity Assay to monitor cytotoxicity in HEK293 cells - 8 hour (AID 1224884); further: nearly all actives have a fitted effect of over 35% in size; further: potency means the concentration at half of the fitted maximal effect
# Outline: (§2)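 Dead-cell fluorescence measured kinetically: asymmetric cyanine dye, HEK293, 600 cells/well, 5 h settle, 23 nL cpd/DMSO, 37 C, reads 0–40 h every 8 h.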
# [3] = qHTS RealTime-Glo MT Cell Viability Assay in HEK293 cells - 24 hour (AID 1224886); further: nearly all actives have a fitted effect of over 50% in size; further: potency means the concentration at half of the fitted maximal effect; on activity change, negative = cytotoxicity: top concentration of the series differs between compounds
# Outline: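 Reads taken at 0, 8, 16, 24, 32 and 40 h from the same wells. HEK293 cells (600/well) carried RealTime-Glo reagents from seeding, with compound added after a 5 h settle at 37 C.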
# [4] = qHTS RealTime-Glo MT Cell Viability Assay in HEK293 cells - 8 hour (AID 1224887); further: nearly all actives have a fitted effect of over 50% in size; further: potency means the concentration at half of the fitted maximal effect; on activity change, negative = cytotoxicity: top concentration of the series differs between compounds
# Outline: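 600 HEK293 cells per well, dispensed already mixed with RealTime-Glo MT reagents. Compound dosing came 5 h later. The same wells were read for luminescence at 0, 8, 16, 24, 32 and 40 h of exposure at 37 C.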
# [5] = A CellTox Green Cytotoxicity Assay to monitor cytotoxicity in HEK293 cells - 16 hour (AID 1224888); further: nearly all actives have a fitted effect of over 35% in size; further: potency means the concentration at half of the fitted maximal effect
# Outline: as §2
# [6] = qHTS RealTime-Glo MT Cell Viability Assay in HepG2 cells - 16 hour (AID 1224885); further: nearly all actives have a fitted effect of over 50% in size; further: potency means the concentration at half of the fitted maximal effect
# Outline: (§3)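 HepG2 suspension premixed with RealTime-Glo reagents is plated at 600 cells per well and left 5 h at 37 C/5% CO2. Compounds in DMSO then go in, and bioluminescence reflecting viable cell number is recorded over 40 h.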
# [7] = qHTS RealTime-Glo MT Cell Viability Assay in HepG2 cells - 0 hour (AID 1224889); further: nearly all actives have a fitted effect of over 50% in size
# Outline: as §3
# [8] = A CellTox Green Cytotoxicity Assay to monitor cytotoxicity in HepG2 cells - 8 hour (AID 1224890); further: nearly all actives have a fitted effect of over 45% in size; further: potency means the concentration at half of the fitted maximal effect
# Outline: as §1
# [9] = qHTS assay to identify small molecule antagonists of the estrogen receptor alpha (ER-alpha) signaling pathway using the BG1 cell line in the presence of 0.1 nM 17-beta-estradiol - cell viability counter screen (AID 1259241); further: nearly all actives have a fitted effect of over 40% in size; further: potency means the concentration at half of the fitted maximal effect
# Outline: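 CellTiter-Fluor read (30 min, 37C) on ER-alpha/ERE-luc VM7Luc4E2 cells; 22 hr compound treatment; agonist 0.1 nM E2 final; same-well multiplex.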
# [10] = qHTS assay to identify small molecule antagonists of the androgen receptor (AR) signaling pathway using the MDA cell line in the presence of 0.5 nM R1881 - cell viability counter screen (AID 1259242); further: nearly all actives have a fitted effect of over 45% in size; further: potency means the concentration at half of the fitted maximal effect
# Outline: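 qHTS format. MDA-kb2 (MMTV-luc, AR/GR responsive) + cpd + 0.5 nM R1881 final, 16 hr 37C/0% CO2 → CellTiter-Fluor 30 min → fluorescence intensity.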
smiles,measurement,setting,value
COc1cc(C=C2CCC/C(=C\c3ccc(O)c(OC)c3)C2=O)ccc1O,Potency,[1],21.3 µM (active)
same,Potency,[2],inactive
same,Potency,[3],23.9 µM (active)
same,Potency,[4],2.39 µM (active)
same,Potency,[5],inactive
C/C=C/C(=O)C1=C(C)CCCC1(C)C,Potency,[1],inactive
same,Potency,[2],inactive
same,Potency,[6],inactive
same,Potency,[4],inactive
same,Potency,[7],inactive
same,Potency,[8],inactive
same,Potency,[9],inactive
same,Potency,[10],inactive
C#CC(O)CCC (stereo not drawn),Potency,[1],inactive
same,Potency,[2],inactive
same,Potency,[6],inactive
same,Potency,[4],inactive
same,Potency,[7],inactive
same,Potency,[8],inactive
same,Potency,[9],inactive
same,Potency,[10],inactive
COC(=O)CC(C)CCC=C(C)C (stereo not drawn),Potency,[1],inactive
same,Potency,[2],inactive
same,Potency,[6],inactive
same,Potency,[4],inactive
same,Potency,[7],inactive
same,Potency,[8],inactive
same,Potency,[9],inactive
same,Potency,[10],inactive
CCCCOCC,Potency,[1],inactive
same,Potency,[2],inactive
same,Potency,[6],inactive
same,Potency,[5],inactive
same,Potency,[7],inactive
same,Potency,[8],inactive
same,Potency,[9],inactive
same,Potency,[10],inactive
C=CC(=O)OCC(O)COc1ccccc1 (stereo not drawn),Potency,[1],inactive
same,Potency,[2],inactive
same,Potency,[3],inactive
same,Potency,[4],inactive
same,Potency,[5],inactive
same,Potency,[7],inactive
same,Potency,[8],inactive
same,Potency,[9],inactive
same,Potency,[10],inactive
O=C1NCN(c2ccccc2)C12CCN(CCCC(c1ccc(F)cc1)c1ccc(F)cc1)CC2,Potency,[1],6.74 µM (active)
same,Potency,[2],inactive
same,Potency,[6],7.56 µM (active)
same,Potency,[7],inactive
same,Potency,[8],10.7 µM (active)
same,Potency,[9],13.3 µM (active)
CC(=O)Nc1ccc(O)cc1,Potency,[1],inactive
same,Potency,[2],inactive
same,Potency,[6],inactive
same,Potency,[5],inactive
same,Potency,[7],inactive
same,Potency,[8],inactive
same,Potency,[9],inactive
same,Potency,[10],inactive
CCN1CCN(c2cc(-c3ccc(F)cc3)c3c(n2)CCCCCC3)CC1,cytotoxicity increase,[1],34% [at 15.8 µM]
same,cytotoxicity increase,[2],-3.6% [at 15.8 µM]
same,"activity change, negative = cytotoxic",[6],-4% [at 15.8 µM]
same,activity change,[5],"4.21% [at 15.8 µM, active compounds read high]"
same,"activity change, negative = cytotoxicity",[7],21.1% [at 15.8 µM]
same,cytotoxicity increase,[8],2.47% [at 15.8 µM]
same,"activity change, negative = cytotoxicity",[9],4.69% [at 19 µM]
same,"viability change, negative = cytotoxic",[10],1.73% [at 19 µM]
CC1=C(/C=C/C(C)=C/C=C/C(C)=C\C=O)C(C)(C)CCC1,Potency,[1],inactive
same,Potency,[2],inactive
same,Potency,[6],inactive
same,Potency,[7],inactive
same,Potency,[8],inactive
same,Potency,[9],inactive
same,Potency,[10],inactive
Nc1ncnc2c1ncn2[C@@H]1O[C@H](COP(=O)(O)O)[C@@H](O)[C@H]1O,Potency,[1],inactive
same,Potency,[2],inactive
same,Potency,[3],inactive
same,Potency,[4],inactive
same,Potency,[5],inactive
same,Potency,[8],inactive
same,Potency,[9],inactive
same,Potency,[10],inactive
Cc1ccc2ccc3cccc4ccc1c2c34,Potency,[1],inactive
same,Potency,[2],inactive
same,Potency,[6],inactive
same,Potency,[5],inactive
same,Potency,[7],inactive
same,Potency,[8],inactive
same,Potency,[9],inactive
Cn1cnc2ncnc(N)c21,Potency,[1],inactive
same,Potency,[2],inactive
same,Potency,[6],inactive
same,Potency,[4],inactive
same,Potency,[7],inactive
same,Potency,[8],inactive
same,Potency,[9],inactive
same,Potency,[10],inactive
CC(C)c1cccc(C(C)C)c1N1C(=O)c2ccc(O)cc2C1=O,Potency,[1],24.5 µM (active)
same,Potency,[2],inactive
same,Potency,[6],49 µM (active)
same,Potency,[5],inactive
same,Potency,[7],inactive
same,Potency,[9],inactive
same,Potency,[10],inactive
CCCCN(C)C,Potency,[1],inactive
same,Potency,[2],inactive
same,Potency,[6],inactive
same,Potency,[4],inactive
same,Potency,[7],inactive
same,Potency,[8],inactive
same,Potency,[9],inactive
same,Potency,[10],inactive
CCc1ccc(O)c(C(C)(C)C)c1,Potency,[1],38.9 µM (active)
same,Potency,[2],inactive
same,Potency,[3],inactive
same,Potency,[4],inactive
same,Potency,[7],inactive
same,Potency,[8],43.6 µM (active)
same,Potency,[9],inactive
same,Potency,[10],inactive
C=C(c1ccc(C(=O)O)cc1)c1cc2c(cc1C)C(C)(C)CCC2(C)C,Potency,[1],43.6 µM (active)
same,Potency,[2],inactive
same,Potency,[6],inactive
same,Potency,[4],inactive
same,Potency,[7],inactive
same,Potency,[8],inactive
same,Potency,[9],inactive
same,Potency,[10],inactive
Nc1cc(Cl)c([N+](=O)[O-])cc1O,Potency,[1],inactive
same,Potency,[2],inactive
same,Potency,[6],inactive
same,Potency,[5],inactive
same,Potency,[7],inactive
same,Potency,[8],inactive
Clc1cc(Cl)c(-c2c(Cl)c(Cl)cc(Cl)c2Cl)cc1Cl,Potency,[1],inactive
same,Potency,[2],inactive
same,Potency,[6],inactive
same,Potency,[4],inactive
same,Potency,[5],inactive
same,Potency,[9],inactive
CCN(CC)CCOC(=O)C1(C2CCCCC2)CCCCC1,Potency,[1],23.9 µM (active)
same,Potency,[2],inactive
same,Potency,[6],inactive
same,Potency,[9],inactive
same,Potency,[10],inactive
C[C@@]12C(=O)OC(=O)[C@]1(C)C1CCC2O1,Potency,[1],9.52 µM (active)
same,Potency,[2],inactive
same,Potency,[3],6.74 µM (active)
same,Potency,[5],inactive
same,Potency,[7],inactive
CC1=CP(=O)(c2ccccc2)CC1 (stereo not drawn),Potency,[1],inactive
same,Potency,[2],inactive
same,Potency,[6],inactive
same,Potency,[5],inactive
same,Potency,[7],inactive
same,Potency,[8],inactive
same,Potency,[9],inactive
same,Potency,[10],inactive
C[C@@H]1CC[C@H]2C(C)(C)[C@H]3C[C@@]12CC[C@@]3(C)O,Potency,[1],54.9 µM (active)
same,Potency,[2],43.6 µM (active)
same,Potency,[6],inactive
same,Potency,[5],43.6 µM (active)
same,Potency,[7],inactive
same,Potency,[8],inactive
same,Potency,[9],inactive
same,Potency,[10],inactive
O=C1NC2CCCCN2C12CCN(CCCN1c3ccccc3CCc3ccc(Cl)cc31)CC2 (stereo not drawn),Potency,[1],23.9 µM (active)
same,Potency,[2],inactive
same,Potency,[3],8.49 µM (active)
same,Potency,[4],6.01 µM (active)
same,Potency,[7],inactive
same,Potency,[10],26.6 µM (active)
CN(C)c1ccc(N=NS(=O)(=O)O)cc1,Potency,[1],inactive
same,Potency,[2],inactive
same,Potency,[5],inactive
same,Potency,[8],inactive
same,Potency,[10],27.3 µM (active)
CN(C)CCCN1c2ccccc2Sc2ccc(C(F)(F)F)cc21,Potency,[1],23.9 µM (active)
same,Potency,[2],inactive
same,Potency,[4],21.3 µM (active)
same,Potency,[5],inactive
same,Potency,[9],inactive

# From PubChem BioAssay (Tox21)
